Assay results taken from a collection of fitness landscapes (doi:10.1016/j.celrep.2020.107928).
Whole data set: some 81,000 sequences, median “one-hybrid fitness for binding parS DNA” near -0.17, cut for the highest 2% near 0.51. The full list was thinned out, with the highest values kept by preference.

B1: Caulobacter ParB omega fusion; a variant is named by its letters at X, in order, B8GW30 (parent)
chain: MESVVVGEPGMSEGRRGLGRGLSALLGEVDAAPAQAPGEQLGGSREAPIEILQRNPDQPRRTFREEDLEDLSNSIREKGVLQPILVRPSPDTAGEYQIVAGERAWRAAQRAGLKTVPIMVRELDDLAVLEIGIIENVQRADLNVLEEALSYKVLMEKFERTQENIAQTIGKSXSHVANXMRLLXLPDEVQSYLVSGELTAXHARAIAAAADPVALAKQIIEGGLSVRETEALARKAPNLSAGKSKGGRPPRVKDTDTQALESDLSSVLGLDVSIDHRGSTGTLTITYATLEQLDDLCNRLTRGI

Variants of: B1
Experiment: one-hybrid fitness for binding parS DNA (scaled: cognate 1, non-cognate 0); higher = stronger binding
Details: with parS DNA site
How it was run: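 Values were rescaled so that cognate is 1 and non-cognate is 0. Each is a fitness, the log change in a variant's read ratio to wild type from Illumina reads of plasmids before and after selection, with three replicate libraries pooled and variants under 10 reads dropped. Selection of the Caulobacter ParB libraries, four specificity codons randomised, used E. coli USO with a HIS3 reporter, site 19 bp from the promoter, on M9-minus-histidine with 0.1 mM IPTG and 5 mM 3-AT for 48 hours at 37°C.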

Variant	one-hybrid fitness for binding parS DNA
IHED	≤ 0.2
PMWM	≤ 0.2
NFVG	≤ 0.2
RFKG	0.988
RFVN	0.26
RFKD	≤ 0.2
NFKG	≤ 0.2
RFVG	0.77
LLAH	≤ 0.2
KLSS	≤ 0.2
YSYS	≤ 0.2
RRKF	≤ 0.2
RRVR	≤ 0.2
RRKK	≤ 0.2
RRVQ	≤ 0.2
RRVG	0.836
RRKG	0.708
LFLG	≤ 0.2
SWLK	≤ 0.2
PTSL	≤ 0.2
QPAA	≤ 0.2
FRES	≤ 0.2
PPSL	≤ 0.2
SYQW	≤ 0.2
RTDA	0.554

Variant	one-hybrid fitness for binding parS DNA
RGDA	0.235
RTNA	0.722
NTNA	≤ 0.2
DTNA	≤ 0.2
WHYV	≤ 0.2
HFVM	≤ 0.2
QFAC	≤ 0.2
REGG	0.2
RCGG	1.01
RLGG	0.995
RSGG	0.998
RIGD	≤ 0.2
RPGG	≤ 0.2
RIGG	1.02
RLGH	0.204
RIGH	0.246
RSGK	≤ 0.2
RLGN	0.469
RDGG	≤ 0.2
HLHN	≤ 0.2
EVNR	≤ 0.2
RCWR	≤ 0.2
NFVA	≤ 0.2
MAPR	≤ 0.2
YLCV	≤ 0.2

Variant	one-hybrid fitness for binding parS DNA
DLKG	≤ 0.2
TWYC	≤ 0.2
TAYD	≤ 0.2
PPTG	≤ 0.2
RQIH	≤ 0.2
RQPG	0.514
RQIG	0.805
RQIN	0.248
RQPH	≤ 0.2
RQPD	≤ 0.2
LCRT	≤ 0.2
CNIR	≤ 0.2
TNIS	≤ 0.2
ASKM	≤ 0.2
RSDP	≤ 0.2
RPNS	≤ 0.2
RSDH	≤ 0.2
RSDS	0.939
RCDS	1.02
RCNP	≤ 0.2
RCNS	0.908
RPDS	≤ 0.2
RSNH	0.203
RSND	≤ 0.2
RSNS	0.959

Variant	one-hybrid fitness for binding parS DNA
RCDP	0.204
FIST	≤ 0.2
SDVE	≤ 0.2
QNER	≤ 0.2
HDLW	≤ 0.2
GHTP	≤ 0.2
IPGC	≤ 0.2
FIPR	≤ 0.2
LDNV	≤ 0.2
RMTP	≤ 0.2
RMTC	0.985
RTTN	0.415
RTTC	0.991
RMTR	≤ 0.2
RSTQ	≤ 0.2
RITY	0.443
RSTC	0.97
RITR	≤ 0.2
RTTQ	≤ 0.2
RETC	≤ 0.2
RITC	0.962
QHHF	≤ 0.2
PRIV	≤ 0.2
VMLC	≤ 0.2
DQKI	≤ 0.2

Variant	one-hybrid fitness for binding parS DNA
NPVG	≤ 0.2
FASY	≤ 0.2
GGAS	≤ 0.2
RHTC	0.946
RKTC	0.793
RCTC	1
RHTY	0.41
RKTP	≤ 0.2
NRTC	≤ 0.2
RKTN	0.336
RDTC	≤ 0.2
RPTC	≤ 0.2
RRTR	≤ 0.2
RRTC	0.616
RHTH	≤ 0.2
MMQL	≤ 0.2
GRRM	≤ 0.2
RHSV	≤ 0.2
AKSG	≤ 0.2
REHW	≤ 0.2
EAGS	≤ 0.2
KYAG	≤ 0.2
ELVS	≤ 0.2
SVCS	≤ 0.2
LPIR	≤ 0.2

Variant	one-hybrid fitness for binding parS DNA
GTYV	≤ 0.2
VEST	≤ 0.2
SGLP	≤ 0.2
CLRH	0.227
RLTC	1
RLTM	0.346
RATC	0.982
RATN	0.436
NFTC	≤ 0.2
RFTC	0.95
RLTN	0.43
RATP	≤ 0.2
RFTN	0.405
REFP	≤ 0.2
GDAW	≤ 0.2
RNFK	≤ 0.2
RNAT	0.686
RNFF	≤ 0.2
RNAK	≤ 0.2
RNFT	0.573
RNAM	0.243
VNTS	≤ 0.2
NGQK	≤ 0.2
QLDA	≤ 0.2
AVCE	≤ 0.2

Variant	one-hybrid fitness for binding parS DNA
APET	≤ 0.2
RRTH	≤ 0.2
RRTD	≤ 0.2
RRTN	0.695
RRTS	0.651
RRTP	≤ 0.2
RRTQ	≤ 0.2
APDT	≤ 0.2
CSER	≤ 0.2
DLWS	≤ 0.2
MGLC	≤ 0.2
GWAG	≤ 0.2
KEHC	≤ 0.2
RSVT	0.707
REVT	≤ 0.2
RCVT	0.843
RDVT	≤ 0.2
RPVT	≤ 0.2
CVDQ	≤ 0.2
ITTC	≤ 0.2
LKCF	≤ 0.2
HKKY	≤ 0.2
RIIG	0.924
RIIH	0.233
RIIY	0.398

Variant	one-hybrid fitness for binding parS DNA
RIPR	≤ 0.2
RIPG	0.703
RIPF	≤ 0.2
DMEL	≤ 0.2
CRVS	≤ 0.2
QASM	≤ 0.2
RYVD	≤ 0.2
RYKG	0.91
RYVG	0.899
RYVP	≤ 0.2
RYKQ	≤ 0.2
RYKF	0.257
VKQG	≤ 0.2
RVVK	≤ 0.2
RVVF	0.22
RVKQ	≤ 0.2
RVKG	0.941
RVKM	0.393
RVVG	0.942
QSVI	≤ 0.2
